Common to all, as to test: pooled miR-30 sensor sort-seq; sequence = guide strand
Common to all, as to conditions: shRNA

The target in test [1] is CYSLTR1.
Test [2] deals with CYP4V2.
Test [3] concerns the target CYP4A22.
For test [4], the target named is CYTH1.
For test [5], the target named is DCPS.
The target of test [6] is DNAJC13.
The target of test [7] is DNMT3L.
Test [8] concerns the target DPRX.
The target in test [9] is DUSP3.
The target of test [10] is DTX3L.
In test [11] the target is DUSP22.
Test [12] concerns the target DTX1.
Test [13] deals with EEF1B2.
Further: reference of the scale not given here.

TTAGTTTGATTGTCTTGTGGGG: the sensor-assay potency score (higher = more potent) in test [1] amounted to 0.0611.

In test [1], TTTCTGAATGTAGACAGCCTTT gave a sensor-assay potency score (higher = more potent) of -1.15.

TTCTAGACCAAGCTCTTCTCTT had a sensor-assay potency score (higher = more potent) in [2] of -0.575.

In test [1], TAAATTAATCATGTATACTTGG gave a sensor-assay potency score (higher = more potent) of -0.15.

In turn, TCATTCTATAAACTGCACGGAC came in with a sensor-assay potency score (higher = more potent) in test [2] of -0.644.

TCAACTGTCCTTCTAGACCAAG yielded a sensor-assay potency score (higher = more potent) in [2] of -1.36.

In test [3], TTAATGCACATGGTGGTGTAGG had a sensor-assay potency score (higher = more potent) of -1.01.

TTTGTGAACATAATAGACCACA: in test [1], the sensor-assay potency score (higher = more potent) was -0.314.

The sequence TTCAACTTGATCCAGATGCCAT displayed a sensor-assay potency score (higher = more potent) in test [2] of -0.613.

Regarding TTCTGCTATCTCATCCTTCAGC, in test [4], the sensor-assay potency score (higher = more potent) was -0.329.

ATATCTTCATGACTTAGCCTGT returned a sensor-assay potency score (higher = more potent) in test [2] of -0.479.

ATACCTACACACACAAACCTGG had a sensor-assay potency score (higher = more potent) in test [1] of -0.207.

Sequence TTCTTCAGGTCTTCTACTGTAG gave a sensor-assay potency score (higher = more potent) in test [2] of -0.329.

Turning to TAGAGGATCCAGGAGATCCCAC, in test [3], the sensor-assay potency score (higher = more potent) is -1.33.

In [4], TTGCACTGACAATATCGCTGGG came in with a sensor-assay potency score (higher = more potent) of 0.116.

Sequence TAACACATTCCAGATACCGAAG gave a sensor-assay potency score (higher = more potent) in test [2] of -1.38.

The sequence ATTCCTGTAGTCATCTCCCGTC showed a sensor-assay potency score (higher = more potent) in test [5] of -0.108.

With TATCTTGTCCTTTTGTCTCTTC, the sensor-assay potency score (higher = more potent) in [6] is 0.492.

As for TTGAAATATTCTCTTAGGGGGA, the sensor-assay potency score (higher = more potent) in [7] was -0.387.

Regarding TCGATGACCCGTGTACACCAGG, the sensor-assay potency score (higher = more potent) in [8] was -1.09.

In turn, TAGTCTGTCATTGAGCTGGCAG came in with a sensor-assay potency score (higher = more potent) in [9] of -0.572.

TTTGTGGTGAATATCATTCCAA gave a sensor-assay potency score (higher = more potent) in test [10] of -0.425.

For TTCTTTGAAATGTCTTGTCAGG, in [11], the sensor-assay potency score (higher = more potent) is -0.54.

In test [10], TATTCTTTCAATGTCTTGGAAG came in with a sensor-assay potency score (higher = more potent) of -0.89.

ATTCTTTTGAGCCAAAGCCTGG returned a sensor-assay potency score (higher = more potent) in test [9] of -1.5.

TTCACAGGAAGCAATCACGAGC yielded a sensor-assay potency score (higher = more potent) in test [11] of -0.769.

TTGGAAGTCACCACACACCTTC had a sensor-assay potency score (higher = more potent) in [10] of 0.463.

For TAGCTCTCCAGCTTCCTTCGTA, the sensor-assay potency score (higher = more potent) in test [10] worked out at 0.0161.

TTTCTTTGAAATGTCTTGTCAG displayed a sensor-assay potency score (higher = more potent) in test [11] of -0.0889.

Consider TAGTTTCTGCAGCTTGGGGATG, for which the sensor-assay potency score (higher = more potent) in test [9] was -1.37.

In turn, TTCCAGGGTATCTCTTTCCTGG displayed a sensor-assay potency score (higher = more potent) in test [10] of -0.87.

In [11], AATATGTGTCACCTTGTTCTTG returned a sensor-assay potency score (higher = more potent) of -0.44.

For TACTTAAACTCTATGTTGCTTT, the sensor-assay potency score (higher = more potent) in test [11] was -0.452.

Consider TTTGAAAAGAGCAATCGCTGGC, for which the sensor-assay potency score (higher = more potent) in [12] was 0.224.

For TTTTTCAACACTCTCTCCTTAG, in test [10], the sensor-assay potency score (higher = more potent) was -0.54.

Take TTGACGTGCATGAAGGACCTGC: the sensor-assay potency score (higher = more potent) in test [9] is 0.645.

The sequence TTGAGGTCTCGTGTTCTTCTTT showed a sensor-assay potency score (higher = more potent) in [10] of -0.195.

The sequence TCTTCCTTCAGCCACTGCCGAT had a sensor-assay potency score (higher = more potent) in [11] of -1.53.

As to TTCAAAGTAAGCGCTGAGGTTG, in test [9], the sensor-assay potency score (higher = more potent) was -0.662.

In turn, TTGTAGAAGTTGGCATTGGTGT yielded a sensor-assay potency score (higher = more potent) in test [9] of -0.415.

Regarding ATATGTGTCACCTTGTTCTTGC, the sensor-assay potency score (higher = more potent) in [11] came to 0.858.

In test [10], TTGTGGTGAATATCATTCCAAG returned a sensor-assay potency score (higher = more potent) of -1.27.

TTCGATCTCTGATATCTCCTGT gave a sensor-assay potency score (higher = more potent) in test [10] of 0.612.

For the sequence ATACTGATGGACCTCATGCTTC, in test [11], the sensor-assay potency score (higher = more potent) was -1.22.

Sequence TGTCTAGGTAGCTAGCGTCCGG registered a sensor-assay potency score (higher = more potent) in [12] of -0.967.

In the case of ATTGGTGTTGACGTGCATGAAG, the sensor-assay potency score (higher = more potent) in test [9] is -1.24.

In turn, TTCTGCCGCATCATGAGGTAGG had a sensor-assay potency score (higher = more potent) in [9] of -0.351.

Regarding TGTGATGCCGGAGTCCTTGTAG, the sensor-assay potency score (higher = more potent) in [9] was determined as 0.0865.

TTGGGGAGCGGCTATAACCTTC returned a sensor-assay potency score (higher = more potent) in test [9] of -1.39.

In the case of TTGAAGTAGATGAGGTAGCAGA, the sensor-assay potency score (higher = more potent) in test [12] was -0.853.

With TAGAACATACTGCTTCGCCTTT, the sensor-assay potency score (higher = more potent) in test [10] was -0.506.

In turn, TTCAGCACATGGGTGATGCCTA yielded a sensor-assay potency score (higher = more potent) in [9] of -0.601.

In test [9], AGACTTGACGTCCATCTTCTGC yielded a sensor-assay potency score (higher = more potent) of -1.63.

TTGACGTCCATCTTCTGCCGCA yielded a sensor-assay potency score (higher = more potent) in [9] of -0.0981.

In test [9], TATGTGATGCCGGAGTCCTTGT yielded a sensor-assay potency score (higher = more potent) of -1.17.

TTAACGAAAACATAGAGCTTTC: the sensor-assay potency score (higher = more potent) in test [11] was -0.995.

In turn, TAAAGAGACACATTCTTGCTTC displayed a sensor-assay potency score (higher = more potent) in test [10] of 0.883.

As to TTAGTTCTCAACATAAACATGA, the sensor-assay potency score (higher = more potent) in test [11] was -0.0599.

In test [10], TTCGTCAACAAGTATTTGGTGC came in with a sensor-assay potency score (higher = more potent) of 0.16.

Regarding TATCTGTTCCAACTTTATCATC, in test [13], the sensor-assay potency score (higher = more potent) was -1.68.

Source of the values: the OligoGym collection.
